Screens (PubChem BioAssay)
C diff growth – C. difficile growth inhibitors, primary screen, HTS | Clostridium difficile clinical isolate growth, OD600, 24 h; hits give low values | 86,000 compounds, 0.25% hits | AID 1259249, 2017 | growth activity, negative = inhibition, % at 16 µg/mL (by protocol);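 active = mean growth activity at or below -80% and every replicate also at or below -80%; inconclusive = mean at or below -80% but some replicate above -80%; inactive = mean growth activity above -80%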
Pf Dd2 inh – P. falciparum Dd2 growth inhibitors, primary screen, SYBR Green fluorescence, single dose replicates. activity change, % at 10 µM. 72 h; hits give low values. 94,000 compounds, 2.3% hits; in the data active = activity change below about -80%; inconclusive = no clear call, values can overlap the other calls
T cruzi growth-1 – T. cruzi intracellular proliferation inhibitors, primary screen, cell-based, beta-gal Tulahuen parasites, NIH3T3 host, luminescence; T. cruzi beta-gal in NIH3T3, GalScreen luminescence, 90 h; inhibition, % at 8.34 µM; 77,000 compounds, 5.9% hits; AID 624255, 2012;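 active = mean inhibition above about 93%, with at least 55% of replicates each passing it, limit read from the data, passing the limit was not always enough; inconclusive = only one of those two conditions holds; inactive = neither condition holds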
T cruzi growth-2 – T. cruzi intracellular proliferation inhibitors, confirmation, cell-based, NIH3T3 host, beta-gal parasite, luminescence, cherry-pick. shares compounds with T cruzi growth-1. T. cruzi beta-gal in NIH3T3, GalScreen luminescence, 90 h. inhibition, % at 8.35 µM. 5,600 compounds, 72% hits. AID 651739, 2012;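 active = mean replicate inhibition above about 95% and at least 55% of replicates individually reaching it, limit read from the data; inconclusive = only one of the two criteria is met; inactive = neither criterion is met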
T cruzi growth-3 – inhibitors of intracellular T. cruzi replication, confirmation, NIH3T3 host cells, beta-gal parasites, cherry-pick, set 2 | shares compounds with T cruzi growth-1 | T. cruzi beta-gal in NIH3T3, GalScreen luminescence, 90 h | inhibition, % at 2.09 µM | 5,600 compounds, 21% hits | AID 651740, 2012;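 active = mean inhibition above about 95%, with at least 55% of replicates also reaching it, limit read from the data; inconclusive = meets just one of the two conditions; inactive = meets neither condition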
3T3 cytotox – cytotoxicity in mouse NIH/3T3 fibroblasts, confirmation, cytotoxicity control for T. cruzi proliferation inhibitor project, cell-based, cherry-pick, single point | NIH/3T3 viability, CellTiter-Glo ATP luminescence, 90 h | 5,600 compounds, 14% hits | AID 651742, 2012 | shares compounds with T cruzi growth-1 | cytotoxicity (signal decrease), % at 8.35 µM;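 active = mean signal decrease across replicates above about 35% based on untreated-well scatter, with enough replicates individually passing, limit read from the data; inconclusive = no rule stated though some were filed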
NIH3T3 tox 2 – NIH/3T3 fibroblast cytotoxicity, confirmation, cytotoxicity control, cell-based, cherry-pick, single point, set 2. shares compounds with T cruzi growth-1. NIH/3T3 viability, CellTiter-Glo ATP luminescence, 90 h. inhibition, % at 24.9 µM. 5,600 compounds, 56% hits. AID 651744, 2012;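 active = mean loss of cell viability signal at or above a set limit, and enough replicates individually reaching it; inconclusive = meets only the mean limit or only the replicate share; inactive = meets neither condition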
Of the large screens only hits and unclear results are named; the others gave an inactive call (follow-up assays come after a bar, where shown); ! = a repeat was not active. Most compounds without a hit are left out; they make up all but 6.7% or so of the library.

CCCNC(=O)[C@@H]1[C@@H](CO)[C@@H]2Cn3c(cccc3=O)[C@H]1N2CCC(F)(F)F	T cruzi growth-1 94 (no result: Pf Dd2 inh) | T cruzi growth-2 inconclusive | T cruzi growth-3 inactive | 3T3 cytotox inactive | NIH3T3 tox 2 inactive
C[C@@H]1CN([C@@H](C)CO)C(=O)c2cc(C#CC3CCCCC3)cnc2O[C@H]1CN(C)S(=O)(=O)c1cccc(F)c1	none (no result: T cruzi growth-1)
O=C(C[C@@H]1C=C[C@@H](NC(=O)c2ccncc2)[C@H](CO)O1)Nc1ccccc1	none (no result: T cruzi growth-1)
Cc1ccc(S(=O)(=O)N(C)C[C@@H]2OCCCC[C@@H](C)Oc3ccc(NS(=O)(=O)c4ccc(F)cc4)cc3C(=O)N([C@H](C)CO)C[C@@H]2C)cc1	none
Cc1ccc(S(=O)(=O)Nc2ccc3c(c2)C(=O)N([C@@H](C)CO)C[C@H](C)[C@H](CN(C)S(=O)(=O)c2ccc(Cl)cc2)OCCCC[C@@H](C)O3)cc1	Pf Dd2 inh -86, T cruzi growth-1 99 | T cruzi growth-2 102 | T cruzi growth-3 113 | 3T3 cytotox inactive | NIH3T3 tox 2 47
CO[C@H]1CC[C@H]2CCN(C)C(=O)[C@H](C)[C@@H](OC)CN(C)C(=O)c3cccc(C#N)c3OC[C@H]1O2	none (no result: C diff growth)
C[C@@H]1CN([C@@H](C)CO)C(=O)c2cc(NC(=O)NC3CCCCC3)ccc2O[C@@H](C)CCCCO[C@@H]1CN(C)Cc1ccccc1	none
COc1ccc(C#Cc2cnc3c(c2)C(=O)N([C@@H](C)CO)C[C@H](C)[C@@H](CN(C)C(=O)c2ccccc2F)O3)cc1	T cruzi growth-1 113.3 | T cruzi growth-2 98.1 | T cruzi growth-3 inactive | 3T3 cytotox inactive | NIH3T3 tox 2 inactive
C[C@H](CO)N1C[C@H](C)[C@@H](CN(C)S(=O)(=O)c2ccc(F)cc2)Oc2ccc(NC(=O)C3CC3)cc2CC1=O	none
CCC(=O)N1CCCCN2[C@H](CO)[C@H](c3ccc(-c4ccc(F)cc4)cc3)[C@@H]2C1	T cruzi growth-1 105.8 | T cruzi growth-2 inactive | T cruzi growth-3 inactive | 3T3 cytotox inactive | NIH3T3 tox 2 53.5
COC(=O)[C@@H]1[C@@H](CO)[C@@H]2Cn3c(ccc(C4=CCCC4)c3=O)[C@@H]2N1C(=O)C1CCC1	none
C[C@@H]1CN([C@@H](C)CO)C(=O)c2cc(C#CCc3ccccc3)cnc2O[C@@H]1CN(C)Cc1cccnc1	T cruzi growth-1 101 | T cruzi growth-2 inactive | T cruzi growth-3 inactive | 3T3 cytotox inactive | NIH3T3 tox 2 inactive
COc1cccc(NC(=O)N(C)C[C@H]2Oc3cc(C#Cc4ccccc4)ccc3S(=O)(=O)N([C@H](C)CO)C[C@@H]2C)c1	Pf Dd2 inh -84, T cruzi growth-1 94 | T cruzi growth-2 113 | T cruzi growth-3 inactive | 3T3 cytotox inactive | NIH3T3 tox 2 inactive
Cc1ccc(S(=O)(=O)Nc2ccc3c(c2)C(=O)N([C@@H](C)CO)C[C@H](C)[C@H](CN(C)S(=O)(=O)c2c(C)noc2C)OCCCC[C@@H](C)O3)cc1	none
C[C@@H]1CN([C@@H](C)CO)C(=O)Cc2cc(NS(C)(=O)=O)ccc2O[C@H]1CN(C)Cc1ccncc1	none
C[C@@H]1CN([C@@H](C)CO)C(=O)c2cc(C#CCC3CCCC3)cnc2O[C@H]1CN(C)Cc1ccccn1	T cruzi growth-1 110 | T cruzi growth-2 105 | T cruzi growth-3 inactive | 3T3 cytotox inactive | NIH3T3 tox 2 104
C[C@H](CO)N1C[C@H](C)[C@@H](CN(C)Cc2ccc(C(=O)Nc3ccccc3N)cc2)Oc2c(NC(=O)C3CCOCC3)cccc2C1=O	T cruzi growth-1 99.4 | T cruzi growth-2 101.8 | T cruzi growth-3 inactive | 3T3 cytotox inactive | NIH3T3 tox 2 inactive
COc1ccc(S(=O)(=O)Nc2ccc3c(c2)C(=O)N([C@@H](C)CO)C[C@@H](C)[C@H](CN(C)S(=O)(=O)c2cccs2)OCCCC[C@@H](C)O3)cc1	none
C/C=C/c1ccc([C@@H]2[C@@H](CN(CC)C(=O)CC)N(C(C)=O)[C@H]2CO)cc1	none
COc1ccc(NC(=O)Nc2ccc3c(c2)C(=O)N([C@H](C)CO)C[C@@H](C)[C@@H](CN(C)S(=O)(=O)c2ccc(OC)cc2)OCCCC[C@H](C)O3)cc1	none
CC(C)CC#Cc1ccc2c(c1)O[C@@H](CN(C)Cc1ccccn1)[C@H](C)CN([C@H](C)CO)S2(=O)=O	T cruzi growth-1 123 | T cruzi growth-2 104 | T cruzi growth-3 inactive | 3T3 cytotox inactive | NIH3T3 tox 2 105
C[C@@H]1CCCCO[C@@H](CN(C)Cc2ccc(Cl)c(Cl)c2)[C@H](C)CN([C@H](C)CO)C(=O)c2cc(NS(=O)(=O)c3cccs3)ccc2O1	T cruzi growth-1 inconclusive | T cruzi growth-2 109 | T cruzi growth-3 113 | 3T3 cytotox inactive | NIH3T3 tox 2 107
O=C(C[C@@H]1CC[C@@H]2[C@H](COC[C@@H](O)CN2S(=O)(=O)c2ccccc2)O1)Nc1ccc(-c2ccccc2)cc1	T cruzi growth-1 104 (no result: C diff growth) | T cruzi growth-2 117 | T cruzi growth-3 inactive | 3T3 cytotox inactive | NIH3T3 tox 2 inactive
C[C@H](CO)N1C[C@H](C)[C@H](CN(C)Cc2ccc3c(c2)OCO3)Oc2c(NC(=O)c3ccncc3)cccc2C1=O	T cruzi growth-1 97.3 | T cruzi growth-2 inactive | T cruzi growth-3 inactive | 3T3 cytotox inactive | NIH3T3 tox 2 inactive
COc1ccc(-c2ccc3c(c2)O[C@H](CN(C)Cc2cccnc2)[C@H](C)CN([C@@H](C)CO)S3(=O)=O)cc1	none (no result: T cruzi growth-1)
CN1C(=O)c2cc(NS(=O)(=O)c3ccc(Cl)cc3)ccc2OC[C@@H]2O[C@@H](CC(=O)N3CCc4ccccc4C3)CC[C@H]21	none
C[C@@H]1CCCCO[C@H](CN(C)C)[C@H](C)CN([C@@H](C)CO)C(=O)c2cc(NC(=O)Nc3ccccc3)ccc2O1	none
O=C(Cc1ccncc1)NCC[C@H]1CC[C@H](NC(=O)C2CCOCC2)[C@@H](CO)O1	none
CCCC(=O)Nc1ccc2c(c1)C(=O)N(C)[C@H]1CC[C@@H](CC(=O)O)O[C@@H]1CO2	none
C[C@H]1CN([C@@H](C)CO)C(=O)Cc2cc(NC(=O)Nc3ccc(C(F)(F)F)cc3)ccc2O[C@@H]1CN(C)Cc1ccc(-c2ccccc2)cc1	none
Cc1ccc(S(=O)(=O)Nc2ccc3c(c2)C(=O)N([C@H](C)CO)C[C@H](C)[C@H](CN(C)S(=O)(=O)c2ccc(Cl)cc2)OCCCC[C@H](C)O3)cc1	T cruzi growth-1 112 | T cruzi growth-2 100 | T cruzi growth-3 107 | 3T3 cytotox inactive | NIH3T3 tox 2 inactive
C[C@H](CO)N1C[C@H](C)[C@H](CN(C)Cc2cccc(O)c2)OCc2cn(nn2)CCCC1=O	T cruzi growth-1 inconclusive | T cruzi growth-2 inactive | T cruzi growth-3 inactive | 3T3 cytotox inactive | NIH3T3 tox 2 inactive
